Hits are enriched below; roughly 19% of the tested compounds scored in any of these assays.
HT1080NT lethal: kills 2HG-producing HT-1080-NT fibrosarcoma cells; Potency, µM (series often up to 46.1 µM), for inactives: top-dose activity, negative = less viability, most hits filed as cytotoxic; HT-1080-NT fibrosarcoma viability, CellTiter-Glo ATP luminescence, 48 h; AID 686970; hit rate 1.6% among 360,000;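 also: NT is the 2HG producing partner of a matched IDH1 knockdown line; potency is read from the fitted curve at half-maximal effect; 0% = DMSO-treated cells and -100% = media-only wells without cells; nearly all actives have a fitted effect of over 55% in size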
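HT-1080-NT; 750 cells/well; 5% FBS RPMI; 48 h compound, 37 degrees C; CellTiter-Glo luminescence; curve fitting and curve-class assignment.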
HT1080 IDH1KD tx: toxicity to HT-1080 IDH1 knockdown cells (counter line) | HT-1080 IDH1 knockdown viability, ATP luminescence, 48 h | Potency, µM (titrated, usually from 46.1 µM), inactives show top-dose activity, negative = toxicity, usual class: cytotoxic | hit rate 2% among 360,000;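 also: potency is read from the fitted curve at half-maximal effect; 0% = DMSO wells and -100% = cell-free medium wells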
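Using the IDH1-knockdown HT-1080 line run in the same batch and compound series as the NT line, viability after 48 h at 37 °C was determined by CellTiter-Glo luminescence and expressed as % activity.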
IL-1B inflam inh: inflammasome signaling inhibition, IL-1 beta readout; THP-1 LPS/ATP IL-1B secretion, AlphaLISA, 16 h; stronger effect = lower value; activity change, % at 57.5 µM; hit rate 4.7% among 360,000; in the data active = activity change below about -50%; inconclusive = mostly about -30% to -49%
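THP-1 cells pretreated 1 hr with compounds (up to 57.5 uM final), then stimulated with LPS (250 ng/mL final) plus ATP (1.25 mM final); secreted IL-1B measured by AlphaLISA after 16 hr, decreased signal indicating inhibition.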
DT40 TDP1 CPT: growth inhibition of DT40 Tdp1-/-;hTDP1 cells with camptothecin (screen for TDP1 inhibitors); chicken DT40 Tdp1-/-;hTDP1 cells + 20 nM CPT, ATP luminescence, 48 h; Potency, µM (top dose mostly 46.2 µM), without a hit: at the top dose activity change, negative = growth inhibition, usual class: inhibitors; hit rate 12% among 420,000; AID 686979; also: potency is read from the fitted curve at half-maximal effect; nearly all actives have a fitted effect of over 55% in size
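Chicken DT40 Tdp1-/- cells stably complemented with human TDP1 were seeded at 400 cells/well in medium containing 20 nM camptothecin, exposed to pin-transferred compounds, and grown at 37 °C for at least 48 hr. Viability was read as ATP luminescence.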
TDP1 cell noCPT: qHTS for Inhibitors of human tyrosyl-DNA phosphodiesterase 1 (TDP1): qHTS in cells in absence of CPT; Potency, µM (highest dose often 46.2 µM), without a hit: at the top dose activity change, negative = growth inhibition, most hits filed as inhibitors; hit rate 15% among 420,000; DT40 Tdp1-/- hTDP1 cells, no CPT, ATP luminescence, 48 h; also: potency is read from the fitted curve at half-maximal effect; nearly all actives have a fitted effect of over 55% in size
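No-CPT arm: Tdp1-/-;hTDP1 DT40 cells (400/well) plus compounds, incubated ≥48 hr at 37 °C. Readout CellTiter-Glo luminescence.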
Numbers without * were called inactive; i = inactive; ? = inconclusive; / = no result shown. Unless noted, calls follow the shape of the dose curve; as a rule, active = well fitted curve in the direction sought with a large enough effect; inconclusive = small, poorly fitted or top-dose-only effect, or another doubt; inactive = no such curve, though single readings can be large; an effect the other way counts as inactive or inconclusive. Unless noted, % is scaled to controls: 0 for no effect and ±100 for the full control effect.

SMILES | HT1080NT lethal | HT1080 IDH1KD tx | IL-1B inflam inh | DT40 TDP1 CPT | TDP1 cell noCPT
Cc1c(C#N)c(N)nc(Cl)c1C#N | ? | ? | -167.8* | -28.1% | ?
CCCN1C(=O)c2ccccc2NC1c1ccc(OC)c(COc2ccc([N+](=O)[O-])cc2)c1 (stereo not given) | / | / | / | 10µM* | 10µM*
COc1ccc(N2CCN(CCCNC(=O)c3cc(Nc4ccccc4OC)nc4ccccc34)CC2)cc1 | / | / | / | 23.1µM* | ?
COc1cc(C(=O)Nc2ccc(Cl)c(C(F)(F)F)c2)cc(OC)c1OC | ? | -17.2% | -83.9* | 14.6µM* | 23.1µM*
COc1ccc(NC(=O)c2ccco2)cc1NC(=O)C(C)(C)Oc1ccc(Cl)cc1 | / | / | / | 18.4µM* | ?
COC(=O)c1ccc(Nc2nc(C)cc(=O)[nH]2)cc1 | 12.0% | -0.1% | 70.0 | 0.6% | -11.1%
OCC[C@@H]1C[C@H](O)[C@@H](O)[C@@]2(CCCCO2)O1 | 15.6% | 16.6% | 47.9 | -21.1% | -1.8%
O=C(NCc1cc2ccccc2[nH]1)C1CCC(=O)N(CCCN2CCCC2=O)C1 (stereo not given) | -0.4% | -0.4% | 28.9 | -19.6% | 14.2%
C=C1[C@H](C)CN(S(=O)(=O)C(C)(C)C)[C@H]1CCO | -2.4% | 2.9% | -13.7 | -25.1% | 1.4%
Cc1cc([N+](=O)[O-])nn1CC(=O)N/N=C/c1ccccc1O | ? | ? | 192.3 | 8.2µM* | 18.4µM*
CC(C)(C)OC(=O)NCCCCCNC(=O)c1[nH]cnc1C(=O)Nc1ccc(Cl)cc1 | ? | ? | ? | ? | 14.6µM*
Clc1ccc2c(NCc3cccs3)ncnc2c1 | -4.0% | -7.6% | 50.4 | 13µM* | 20.6µM*
CC(=O)Oc1oc(-c2ccccc2)nc1C=Nc1ccc(N(C)C)cc1 | 17.8% | 23.5% | 16.0 | ? | ?
N#Cc1c(N)n(CCOC(=O)c2cccc([N+](=O)[O-])c2)c2nc3ccccc3nc12 | -20.2% | -8.4% | -5.0 | -22.1% | 10µM*
CC(OC(=O)c1ccc(Br)o1)C(=O)NCC1CCCCC1 (stereo not given) | -1.6% | -1.4% | 0.0 | 6.7% | ?
Cc1ccc(C(=O)c2cc([N+](=O)[O-])ccc2N2CCOCC2)cc1 | 5.17µM* | 7.31µM* | 35.7 | 2.06µM* | 2.06µM*
Oc1ccc(-c2nccc(-c3ccc(F)cc3)n2)cc1 | -23.0% | -27.2% | -7.0 | 9.9% | ?
Cc1ccc(S(=O)(=O)CCC(=O)Nc2nc(C(C)(C)C)cs2)cc1 | -20.0% | ? | 29.3 | ? | ?
COc1ccc(C(=O)C2C(c3ccc(-c4ccccc4[N+](=O)[O-])o3)NC(=O)NC2(O)C(F)(F)F)cc1 (stereo not given) | -1.3% | 9.6% | i | 20.6µM* | 18.4µM*
Cc1ccc(-c2noc(COc3ccc(Br)c(C)c3)n2)cc1 | / | / | / | -3.3% | -12.3%
CN(C)Cc1c(O)ccc2cc(-c3nc4ccccc4n3C)c(=O)oc12 | 3.0% | 17.3% | 28.0 | -1.8% | 3.7%
CN(C)CCNc1ncnc2c1ncn2[C@H]1CN(Cc2ccc(-c3ccccc3)cc2)C[C@@H](CO)O1 | 6.51µM* | 20.6µM* | -5.1 | 29.1µM* | 20.6µM*
O=C(N=Nc1c(O)[nH]c2ccccc12)c1cccc(S(=O)(=O)Nc2ccccc2Cl)c1 | -5.4% | -2.4% | 12.8 | ? | -9.2%
CCC1(C)CC2(CCCN(CCC(O)(c3ccccc3)c3ccccc3)C2)CCO1 (stereo not given) | -26.9% | ? | ? | ? | 14.6µM*
Cc1nn(Cc2c(F)c(F)c(F)c(F)c2F)c(C)c1NC(=O)c1c([N+](=O)[O-])cnn1C | 2.5% | 6.4% | 7.0 | 13µM* | 11.6µM*
SMILES | HT1080NT lethal | HT1080 IDH1KD tx | IL-1B inflam inh | DT40 TDP1 CPT | TDP1 cell noCPT
CCCN(C(=O)Cn1nc(Cc2cccnc2)c2ccccc2c1=O)c1ccc(C(C)C)cc1 | / | / | / | 23.1µM* | 25.9µM*
CCOc1ccc(N(C)C(=O)c2oc(=O)c3ccccc3c2-c2ccccc2)cc1 | / | / | / | 18.4µM* | 14.6µM*
COCCNC(=O)C(c1ccc(C)o1)N(C(=O)C(=O)NC1CCCCC1)c1ccc(F)cc1 (stereo not given) | 4.3% | 0.4% | 12.9 | 7.4% | -19.2%
Cc1cc(C)n(S(=O)(=O)c2ccc3oc(=O)ccc3c2)n1 | 0.0% | 16.5% | -16.5 | -18.5% | -37.4%
NS(=O)(=O)c1cc(C(=O)N=Nc2c(O)[nH]c3ccccc23)ccc1Cl | -28.8% | -1.3% | -25.2 | ? | 18.4µM*
Cc1ccc(NC2CCCN(C(=O)c3cc4ncccn4n3)C2)cc1C (stereo not given) | 4.7% | -1.1% | 5.7 | 4.0% | 14.5%
CC(=O)N(CCCc1ccc(C(C)(C)C)cc1)CCCN(C)C | -2.1% | 0.3% | -19.1 | 14.6µM* | ?
CC1=CC(=O)Nc2ncccc2O1 | -29.5% | -18.5% | 9.8 | ? | ?
CCOC(=O)C1CCN(c2c(C(=O)c3ccccc3)cnc3ccc(Cl)cc23)CC1 | 0.8% | -0.6% | 37.4 | 23.1µM* | 18.4µM*
Clc1cccc(-c2nc3c4ccccc4ccn3c2Cc2ccccc2)c1 | -29.0% | ? | 2.1 | ? | ?
Cc1noc(C)c1C(=O)Nc1cccc(S(=O)(=O)N2CCOCC2)c1 | -1.2% | -0.9% | 0.0 | -13.1% | 0.2%
COc1ccc(Cl)cc1NC(=O)CN1CCC(n2nnc3cc(C)ccc32)CC1 | -16.1% | ? | 8.8 | ? | 23.1µM*
CCCN1C(=O)c2ccccc2NC1c1ccc(OC)c(COc2cccc(OC)c2)c1 (stereo not given) | / | / | / | ? | 15.8µM*
C=Cc1ncc(OC)c2c1[nH]c1ccccc12 | 16.4µM* | ? | -107.2* | 3.66µM* | 3.66µM*
CC(Sc1nnc(-c2ccc(OC(F)F)cc2)n1N)C(=O)NCC1CCCO1 (stereo not given) | 2.3% | 13.9% | -4.5 | 5.6% | -3.0%
CC(C)(C)NC(=O)C(c1ccc(C(F)(F)F)cc1)n1c(=O)c(-c2ccccc2)nc2ccccc21 (stereo not given) | -0.7% | -0.4% | 32.8 | 18.4µM* | ?
Cc1cc(=O)[nH]c(/N=C(\N)Nc2cccc3ccccc23)n1 | -20.5% | ? | 14.3 | -1.7% | -23.7%
COc1ccc(NC(=O)CN(c2ccc(F)cc2)S(=O)(=O)c2ccccc2)c(OC)c1 | 4.2% | 7.1% | 50.0 | ? | ?
NC1CONC1=O (stereo not given) | / | / | / | -17.9% | ?
CC(C)COCc1ccc(O)c2ncccc12 | 20.6µM* | 10.3µM* | 126.7 | 0.92µM* | 0.651µM*

Bioassay records: PubChem BioAssay, National Center for Advancing Translational Sciences (NCATS)
